# Source: PubChem BioAssay (NCATS)
# Records with an inconclusive call do not appear. Entries that show only a call come without a potency. Activity calls are given as the source filed them. Calls come from the whole dose curve; as a rule, active = well fitted curve in the direction sought with a large enough effect; inconclusive = small, poorly fitted or top-dose-only effect, or another doubt; inactive = no such curve, though single readings can be large; an effect the other way counts as inactive or inconclusive.
# Test: Cytometric Cell-Based qHTS for Inhibitors of the mTORC1 Signaling Pathway in MEF (Tsc2-/-, p53-/-) Cells (AID 2660);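 note: percent of cells above a phospho-rpS6 to PI ratio cutoff in each well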
# Settings: mTORC1 pathway cytometry; series mostly up to 38.3 µM
# How it was run: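 Percent of cells positive for normalized phospho-S6 staining is reported, with the cutoff set from rapamycin (7.5 nM) versus DMSO wells. Tsc2-/-, p53-/- MEFs received compound for 24 hrs.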
row,Compound,Potency
1,C[N+]1(C)CCOC(O)(c2ccc(-c3ccc(C4(O)C[N+](C)(C)CCO4)cc3)cc2)C1 (stereo not drawn),inactive
2,COc1ccc2[nH]cc(CCN)c2c1,inactive
3,NC(CCCCCP(=O)(O)O)C(=O)O (stereo not drawn),inactive
4,CC(C)NP(=O)(NC(C)C)OP(=O)(NC(C)C)NC(C)C,inactive
5,C[C@]12Cc3cn4c(nc3C=C1CCC1C2CC[C@@]2(C)[C@H]1CC[C@@]2(O)C#N)nc1ccccc14 (stereo partly drawn),inactive
6,CCCN1CC[C@@H]2c3cc(O)ccc3CC[C@@H]21,inactive
7,NCCCP(=O)(O)O,inactive
8,C[N+](C)(C)CCOC(=O)CBr,inactive
9,C=CCN1C[C@@H](C)N([C@H](c2ccc(C(=O)N(CC)CC)cc2)c2cccc(OC)c2)C[C@@H]1C,inactive
10,Cc1o[nH]c(=O)c1CC(N)C(=O)O (stereo not drawn),inactive
11,C[N+](C)(C)CC#CCN1CCCC1=O,inactive
12,NC(C(=O)O)c1cc(=O)[nH]o1 (stereo not drawn),inactive
13,O=C(O)c1cc[c]([Hg][Cl])cc1,inactive
14,C[Se]C[C@H](N)C(=O)O,inactive
15,CO[C@H]1CC=C2CCN3CCC4=C(CC(=O)OC4)[C@]23C1,inactive
16,COc1ccc(CNC(=O)/C=C/c2ccc3[nH]cc(CCN(C)C)c3c2)cc1,inactive
17,COc1ccc(OC)c(C(O)C(C)N)c1 (stereo not drawn),inactive

row,Compound,Potency
1,CC12NC(Cc3ccccc31)c1ccccc12 (stereo not drawn),inactive
2,NC(=O)c1ccc(OCC(O)CN2CC=C(c3ccc(F)cc3)CC2)cc1 (stereo not drawn),inactive
3,C=CCN1CC[C@]23c4c5ccc(O)c4O[C@H]2/C(=N/NC(=O)c2ccccc2)CC[C@@]3(O)[C@H]1C5,inactive
4,CC(=O)NBr,inactive
5,CN1CCc2cccc(Cl)c2CC1,inactive
6,CN(C(=O)Cc1ccc(Cl)c(Cl)c1)C(CN1CCCC1)c1cccc(OCC(=O)O)c1 (stereo not drawn),inactive
7,C[C@@H]1O[C@H](C[N+](C)(C)C)CS1,inactive
8,CCCN(CCC)C1CCc2cccc(O)c2C1 (stereo not drawn),inactive
9,C[C@H](Cc1ccc2c(c1)OC(C(=O)O)(C(=O)O)O2)NC[C@H](O)c1cccc(Cl)c1,inactive
10,CC(Cc1ccc(OCC(=O)O)cc1)NCC(O)c1cccc(Cl)c1 (stereo not drawn),inactive
11,NCCc1ccc(S(=O)(=O)F)cc1,inactive
12,Clc1ccc(N2CC3CCC(C2)N3)nn1,inactive
13,NC(=O)c1cc(N2CC2)c([N+](=O)[O-])cc1[N+](=O)[O-],inactive
14,O=S1(=O)N(CCN2CC=C(c3c[nH]c4cc(F)ccc34)CC2)c2cccc3c2N1CCC3,inactive
15,NC(Cc1ccc(N(CCCl)CCCl)cc1)C(=O)O (stereo not drawn),inactive
16,N[C@@H](CCl)C(=O)O,inactive
17,NC(N)=NOCC[C@H](N)C(=O)O,inactive

# Test: High Content Imaging Cell-Based qHTS for Inhibitors of the mTORC1 Signaling Pathway in MEF (Tsc2-/-, p53-/-) Cells (AID 2666);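 note: percent of cells scored positive for phospho-rpS6 Ser235/236 immunostaining by imaging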
# Settings: series mostly up to 38.3 µM
# How it was run: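 Phospho-rpS6 (Ser235/236) immunofluorescence, normalized and scored as % positive cells using rapamycin and DMSO controls, was read in empty-vector Tsc2-/-, p53-/- MEFs after 24 h compound exposure at 37 C; propidium iodide counted cells.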
row,Compound,Potency
1,C[N+]1(C)CCOC(O)(c2ccc(-c3ccc(C4(O)C[N+](C)(C)CCO4)cc3)cc2)C1 (stereo not drawn),inactive
2,COc1ccc2[nH]cc(CCN)c2c1,inactive
3,NC(CCCCCP(=O)(O)O)C(=O)O (stereo not drawn),inactive
4,CC(C)NP(=O)(NC(C)C)OP(=O)(NC(C)C)NC(C)C,inactive
5,C[C@]12Cc3cn4c(nc3C=C1CCC1C2CC[C@@]2(C)[C@H]1CC[C@@]2(O)C#N)nc1ccccc14 (stereo partly drawn),inactive
6,CCCN1CC[C@@H]2c3cc(O)ccc3CC[C@@H]21,inactive
7,NCCCP(=O)(O)O,inactive
8,C[N+](C)(C)CCOC(=O)CBr,inactive
9,C=CCN1C[C@@H](C)N([C@H](c2ccc(C(=O)N(CC)CC)cc2)c2cccc(OC)c2)C[C@@H]1C,inactive
10,Cc1o[nH]c(=O)c1CC(N)C(=O)O (stereo not drawn),inactive
11,C[N+](C)(C)CC#CCN1CCCC1=O,inactive
12,NC(C(=O)O)c1cc(=O)[nH]o1 (stereo not drawn),inactive
13,O=C(O)c1cc[c]([Hg][Cl])cc1,inactive
14,C[Se]C[C@H](N)C(=O)O,inactive
15,CO[C@H]1CC=C2CCN3CCC4=C(CC(=O)OC4)[C@]23C1,inactive
16,COc1ccc(CNC(=O)/C=C/c2ccc3[nH]cc(CCN(C)C)c3c2)cc1,inactive
17,COc1ccc(OC)c(C(O)C(C)N)c1 (stereo not drawn),inactive

row,Compound,Potency
1,CC12NC(Cc3ccccc31)c1ccccc12 (stereo not drawn),inactive
2,NC(=O)c1ccc(OCC(O)CN2CC=C(c3ccc(F)cc3)CC2)cc1 (stereo not drawn),inactive
3,C=CCN1CC[C@]23c4c5ccc(O)c4O[C@H]2/C(=N/NC(=O)c2ccccc2)CC[C@@]3(O)[C@H]1C5,inactive
4,CC(=O)NBr,inactive
5,CN1CCc2cccc(Cl)c2CC1,inactive
6,CN(C(=O)Cc1ccc(Cl)c(Cl)c1)C(CN1CCCC1)c1cccc(OCC(=O)O)c1 (stereo not drawn),inactive
7,C[C@@H]1O[C@H](C[N+](C)(C)C)CS1,inactive
8,CCCN(CCC)C1CCc2cccc(O)c2C1 (stereo not drawn),inactive
9,C[C@H](Cc1ccc2c(c1)OC(C(=O)O)(C(=O)O)O2)NC[C@H](O)c1cccc(Cl)c1,inactive
10,CC(Cc1ccc(OCC(=O)O)cc1)NCC(O)c1cccc(Cl)c1 (stereo not drawn),inactive
11,NCCc1ccc(S(=O)(=O)F)cc1,inactive
12,Clc1ccc(N2CC3CCC(C2)N3)nn1,inactive
13,NC(=O)c1cc(N2CC2)c([N+](=O)[O-])cc1[N+](=O)[O-],inactive
14,O=S1(=O)N(CCN2CC=C(c3c[nH]c4cc(F)ccc34)CC2)c2cccc3c2N1CCC3,inactive
15,NC(Cc1ccc(N(CCCl)CCCl)cc1)C(=O)O (stereo not drawn),inactive
16,N[C@@H](CCl)C(=O)O,inactive
17,NC(N)=NOCC[C@H](N)C(=O)O,inactive
